Structures are written as SMILES. Records with an inconclusive call do not appear. The source made the active and inactive calls. The call rests on the fitted dose curve; in most records, active means well fitted curve in either direction with a large enough effect (not every such curve was filed as active); inconclusive means small, poorly fitted or top-dose-only effect, or another doubt; inactive means flat fitted curve, though single readings scatter.
On the % scale 0 is the no-effect control and ±100 the full control effect.

The nature of this assay: AP1 Signaling Pathway (AID 357).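 Further: ME-180 reporter cells stimulated with EGF at its EC50 level.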 To be noted: ME-180 (cervical carcinoma) AP-1-bla reporter, EGF-induced, beta-lactamase ratio, 5 h; at 17.2 µM (top of the series) unless noted. The essentials:
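Beta-lactamase reporter under AP-1 response element, ME-180 background. Stimulus: EC50 EGF. Compound exposure 5 h, 37 °C. Detection: CCF4, 2.5 h RT, 460/530 nm. Values: AC50 from titration.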
As to `CC1(C)Cc2c(oc3ncn4ncnc4c23)CO1`, the activity change, negative = inhibition was -9.2% (inactive).
On to `NC(=O)C(c1ccccc1)C1CCCC1` (stereo not given), for which the activity change, negative = inhibition was -5.55% (inactive).
For `COc1ccc(C2=Nn3c(nnc3-c3cccnc3)SC2)cc1OC`, the activity change, negative = inhibition is -11.2% (inactive).
Regarding `O=C1CC(c2ccccc2)NC(=O)N1` (stereo not given), the activity change, negative = inhibition is 8.17% (inactive).
As for `CSCCC(CO)NC(=O)OCc1ccccc1` (stereo not given), the activity change, negative = inhibition is 0.666% (inactive).
Turning to `c1ccc(Cc2nn[nH]n2)cc1`, the activity change, negative = inhibition is 7.13% (inactive).
On to `COC(=O)c1ccc(C2/C(=C(/O)c3ccc(OC)cc3)C(=O)C(=O)N2c2cc(C)on2)cc1` (stereo not given), for which the activity change, negative = inhibition is -14% (inactive).
Regarding `CC1(C)Cc2c(C#N)c(N3CCN(C(=O)c4ccccc4)CC3)nc(-c3ccco3)c2CS1`, the activity change, negative = inhibition was -7.63% (inactive).
For the molecule `CCc1nc(N2CCOCC2)c(C#N)c2c1CCCC2`, the activity change, negative = inhibition is -3.85% (inactive).
Next, `NS(=O)(=O)c1ccc(-c2ccc(C=NC3CCS(=O)(=O)C3)o2)cc1` (stereo not given): 19.2% (inactive); `COC(=O)C1=C(C)OC(N)=C(C#N)C1c1ccc(OC)c(OC)c1OC` (stereo not given): 11.2% (inactive).
On to `COCCNc1nc2c(c(=O)n(C)c(=O)n2C)n1Cc1cccc(C(F)(F)F)c1`, for which the activity change, negative = inhibition was 13.5% (inactive).
Consider `C1CNCCNCCCNCCNC1`, for which the activity change, negative = inhibition is 1.85% (inactive).
Take `O=C(O)C1CSC(CCc2ccccc2)N1` (stereo not given): the activity change, negative = inhibition is 19.9% (inactive).
For `CC(C)OC(=O)CC1=NC(=O)CS1`, the activity change, negative = inhibition was 3.43% (inactive).
Next, `COCCCn1c2nc3ccccc3nc2c2c(=O)n(-c3ccccc3OC)c(C)nc21`: -7.38% (inactive).
As to `COc1ccc(-c2ncncc2-c2csc(C)n2)c(O)c1`, the activity change, negative = inhibition is 2.87% (inactive).
As for `CCCC1Cc2c(sc3ncnc(N)c23)CO1` (stereo not given), the activity change, negative = inhibition was -16.4% (inactive).
Turning to `CCCCc1nc2n[nH]c(N)c2c2c1CCCC2`, the activity change, negative = inhibition is 20.3% (inactive).
As for `COC(=O)c1[nH]c2ccc(Cl)cc2c1NC(=O)C1CC1`, the activity change, negative = inhibition is -4.32% (inactive).
In the case of `CCCOc1ccc(/C(O)=C2/C(=O)C(=O)N(CCN(C)C)C2c2ccc(OC)c(OC)c2)cc1` (stereo not given), the activity change, negative = inhibition was -7.95% (inactive).
Consider `O=C(NCc1ccccc1)/C(=N\O)c1ccccc1`, for which the activity change, negative = inhibition was -2.22% (inactive).
In the case of `COC(=O)CC1=NC(=O)CS1`, the activity change, negative = inhibition is 17.8% (inactive).
Under `O=C(NCCCn1ccnc1)C(Cc1ccccc1)N1C(=O)c2ccccc2C1=O` (stereo not given) stands -14.7% (inactive).
`CN1CCN(C(=O)CSc2nc(-c3ccncc3)ccc2C#N)CC1`: the activity change, negative = inhibition is 2.77% (inactive).
As to `Cc1cccc(C)c1OCC(O)CNS(=O)(=O)c1ccccc1C(=O)N1CCOCC1` (stereo not given), the activity change, negative = inhibition is -8.76% (inactive).
Next, `Cc1cc(C)c(NC(=O)OCCN2CCOCC2)c(C)c1`: 4.21% (inactive); `CC12CCC(C(=O)N(CCC#N)CCC#N)(CC1=O)C2(C)C` (stereo not given): 10.6% (inactive); `C=C(C)Cn1c(-c2ccc(OC)cc2)nc2ccccc21`: -23.2% (inactive).
With `C=CCNc1nc(NCc2ccccc2)c(C#N)c2c1CN(C)CC2`, the activity change, negative = inhibition is 23.1% (inactive).
On to `CCOC(=O)c1c(C(F)(F)C(F)(F)C(F)(F)C(F)(F)F)n[nH]c1C`, for which the activity change, negative = inhibition is 4.08% (inactive).
Next, `COCCN(Cc1ccccc1)P(=O)(O)c1ccccc1OCC(=O)O`: -2.92% (inactive).
In the case of `CC(NC(=O)NC(N)=O)(C(F)(F)F)C(F)(F)F`, the activity change, negative = inhibition was 0.637% (inactive).
For the molecule `CC(C)(C)NC(=O)CSc1nsc(SCC(=O)NC(C)(C)C)c1C#N`, the activity change, negative = inhibition was -5.49% (inactive).
Next, `O=C(CCN1CCCCC1)Nc1cccc(Cl)c1`: 7.3% (inactive); `C=CCOc1nc2c(c(=O)n(C)c(=O)n2C)n1Cc1ccccc1Cl`: -0.647% (inactive); `Cc1ccc(C(=O)C2=C(O)C(=O)N(c3ncccn3)C2c2ccc(Cl)cc2)o1` (stereo not given): -14% (inactive).
With `Cn1c(SCC(=O)N2CCOCC2)nnc1-c1ccc(Cl)cc1Cl`, the activity change, negative = inhibition is -13.7% (inactive).
Regarding `O=C1C2ON(c3ccccc3)C(c3cccnc3)C2C(=O)N1c1ccccc1` (stereo not given), the activity change, negative = inhibition is -5.35% (inactive).
As for `Cc1nnc(C)n1/N=C/c1cccn1C`, the activity change, negative = inhibition was 4.24% (inactive).

For the origin of these results see PubChem BioAssay (NCATS).
